# From the supplement of paper PMC4466140
# Molecular target: AgAbp1
# Test: SPOT peptide array binding signal intensity (averaged, normalized) (arbitrary units (background-subtracted, floor 0; scale differs between SH3 domains)); higher = stronger binding of the SH3 domain to the peptide
# In short: (§1)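 Spot intensities were captured after detection with anti-GST antibody, an HRP-linked anti-mouse secondary and luminol, and quantified with Genespotter. The probes were GST-fused SH3 domains from four yeast species, produced in E. coli BL21(DE3), purified on glutathione Sepharose and incubated at 10 μg/ml overnight at 4°C on cellulose-bound synthetic 15-mer peptides with cysteines replaced by serines. Binding signal is the normalized, background-subtracted spot intensity averaged over replicates, and its arbitrary units differ between domains.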
row,Binder,SPOT peptide array binding signal intensity
1,SSSSSPPPLPTRRDH,≤ 0

# Molecular target: AgBbc1
# Test: as above
# In short: as §1
row,Binder,SPOT peptide array binding signal intensity
1,SSSSSPPPLPTRRDH,364

# Molecular target: AgBem1-D1
# Test: as above
# In short: as §1
row,Binder,SPOT peptide array binding signal intensity
1,SSSSSPPPLPTRRDH,2

# Molecular target: AgBzz1-D1
# Test: as above
# In short: as §1
row,Binder,SPOT peptide array binding signal intensity
1,SSSSSPPPLPTRRDH,26

# Molecular target: AgBzz1-D2
# Test: as above
# In short: as §1
row,Binder,SPOT peptide array binding signal intensity
1,SSSSSPPPLPTRRDH,19.5

# Molecular target: AgCyk3
# Test: as above
# In short: as §1
row,Binder,SPOT peptide array binding signal intensity
1,SSSSSPPPLPTRRDH,1.5

# Molecular target: AgFus1
# Test: as above
# In short: as §1
row,Binder,SPOT peptide array binding signal intensity
1,SSSSSPPPLPTRRDH,15.5

# Molecular target: AgHof1
# Test: as above
# In short: as §1
row,Binder,SPOT peptide array binding signal intensity
1,SSSSSPPPLPTRRDH,59

# Molecular target: AgHse1
# Test: as above
# In short: as §1
row,Binder,SPOT peptide array binding signal intensity
1,SSSSSPPPLPTRRDH,18.5

# Molecular target: AgLsb1
# Test: as above
# In short: as §1
row,Binder,SPOT peptide array binding signal intensity
1,SSSSSPPPLPTRRDH,180

# Molecular target: AgLsb4
# Test: as above
# In short: as §1
row,Binder,SPOT peptide array binding signal intensity
1,SSSSSPPPLPTRRDH,6800

# Molecular target: AgMyo5
# Test: as above
# In short: as §1
row,Binder,SPOT peptide array binding signal intensity
1,SSSSSPPPLPTRRDH,586

# Molecular target: AgNbp2
# Test: as above
# In short: as §1
row,Binder,SPOT peptide array binding signal intensity
1,SSSSSPPPLPTRRDH,16

# Molecular target: AgRvs167
# Test: as above
# In short: as §1
row,Binder,SPOT peptide array binding signal intensity
1,SSSSSPPPLPTRRDH,627

# Molecular target: AgSho1
# Test: as above
# In short: as §1
row,Binder,SPOT peptide array binding signal intensity
1,SSSSSPPPLPTRRDH,19

# Molecular target: AgSla1-D1-D2
# Test: as above
# In short: as §1
row,Binder,SPOT peptide array binding signal intensity
1,SSSSSPPPLPTRRDH,≤ 0

# Molecular target: AgSla1-D3
# Test: as above
# In short: as §1
row,Binder,SPOT peptide array binding signal intensity
1,SSSSSPPPLPTRRDH,≤ 0

# Molecular target: CaAbp1-D1
# Test: as above
# In short: as §1
row,Binder,SPOT peptide array binding signal intensity
1,SSSSSPPPLPTRRDH,7.5

# Molecular target: CaAbp1-D2
# Test: as above
# In short: as §1
row,Binder,SPOT peptide array binding signal intensity
1,SSSSSPPPLPTRRDH,≤ 0

# Molecular target: CaBbc1
# Test: as above
# In short: as §1
row,Binder,SPOT peptide array binding signal intensity
1,SSSSSPPPLPTRRDH,378

# Molecular target: CaBem1-D1
# Test: as above
# In short: as §1
row,Binder,SPOT peptide array binding signal intensity
1,SSSSSPPPLPTRRDH,4

# Molecular target: CaBzz1-D1
# Test: as above
# In short: as §1
row,Binder,SPOT peptide array binding signal intensity
1,SSSSSPPPLPTRRDH,139

# Molecular target: CaBzz1-D2
# Test: as above
# In short: as §1
row,Binder,SPOT peptide array binding signal intensity
1,SSSSSPPPLPTRRDH,≤ 0

# Molecular target: CaCyk3
# Test: as above
# In short: as §1
row,Binder,SPOT peptide array binding signal intensity
1,SSSSSPPPLPTRRDH,2

# Molecular target: CaFus1
# Test: as above
# In short: as §1
row,Binder,SPOT peptide array binding signal intensity
1,SSSSSPPPLPTRRDH,26

# Molecular target: CaHof1
# Test: as above
# In short: as §1
row,Binder,SPOT peptide array binding signal intensity
1,SSSSSPPPLPTRRDH,24.5

# Molecular target: CaHse1
# Test: as above
# In short: as §1
row,Binder,SPOT peptide array binding signal intensity
1,SSSSSPPPLPTRRDH,114

# Molecular target: CaLsb1
# Test: as above
# In short: as §1
row,Binder,SPOT peptide array binding signal intensity
1,SSSSSPPPLPTRRDH,19.5

# Molecular target: CaLsb4
# Test: as above
# In short: as §1
row,Binder,SPOT peptide array binding signal intensity
1,SSSSSPPPLPTRRDH,8630

# Molecular target: CaMyo5
# Test: as above
# In short: as §1
row,Binder,SPOT peptide array binding signal intensity
1,SSSSSPPPLPTRRDH,6.5

# Molecular target: CaNbp2
# Test: as above
# In short: as §1
row,Binder,SPOT peptide array binding signal intensity
1,SSSSSPPPLPTRRDH,24.5

# Molecular target: CaRvs167
# Test: as above
# In short: as §1
row,Binder,SPOT peptide array binding signal intensity
1,SSSSSPPPLPTRRDH,1510

# Molecular target: CaRvs167-3
# Test: as above
# In short: as §1
row,Binder,SPOT peptide array binding signal intensity
1,SSSSSPPPLPTRRDH,7.25

# Molecular target: CaSho1
# Test: as above
# In short: as §1
row,Binder,SPOT peptide array binding signal intensity
1,SSSSSPPPLPTRRDH,6.5

# Molecular target: CaSla1-D1-D2
# Test: as above
# In short: as §1
row,Binder,SPOT peptide array binding signal intensity
1,SSSSSPPPLPTRRDH,76

# Molecular target: CaSla1-D3
# Test: as above
# In short: as §1
row,Binder,SPOT peptide array binding signal intensity
1,SSSSSPPPLPTRRDH,3.25

# Molecular target: ScAbp1
# Test: as above
# In short: as §1
row,Binder,SPOT peptide array binding signal intensity
1,SSSSSPPPLPTRRDH,≤ 0

# Molecular target: ScBbc1
# Test: as above
# In short: as §1
row,Binder,SPOT peptide array binding signal intensity
1,SSSSSPPPLPTRRDH,4

# Molecular target: ScBem1-D1
# Test: as above
# In short: as §1
row,Binder,SPOT peptide array binding signal intensity
1,SSSSSPPPLPTRRDH,≤ 0

# Molecular target: ScBzz1-D1
# Test: as above
# In short: as §1
row,Binder,SPOT peptide array binding signal intensity
1,SSSSSPPPLPTRRDH,≤ 0

# Molecular target: ScBzz1-D2
# Test: as above
# In short: as §1
row,Binder,SPOT peptide array binding signal intensity
1,SSSSSPPPLPTRRDH,12

# Molecular target: ScCyk3
# Test: as above
# In short: as §1
row,Binder,SPOT peptide array binding signal intensity
1,SSSSSPPPLPTRRDH,1

# Molecular target: ScFus1
# Test: as above
# In short: as §1
row,Binder,SPOT peptide array binding signal intensity
1,SSSSSPPPLPTRRDH,20

# Molecular target: ScHof1
# Test: as above
# In short: as §1
row,Binder,SPOT peptide array binding signal intensity
1,SSSSSPPPLPTRRDH,9.75

# Molecular target: ScHse1
# Test: as above
# In short: as §1
row,Binder,SPOT peptide array binding signal intensity
1,SSSSSPPPLPTRRDH,15

# Molecular target: ScLsb1
# Test: as above
# In short: as §1
row,Binder,SPOT peptide array binding signal intensity
1,SSSSSPPPLPTRRDH,1340

# Molecular target: ScLsb2
# Test: as above
# In short: as §1
row,Binder,SPOT peptide array binding signal intensity
1,SSSSSPPPLPTRRDH,349

# Molecular target: ScLsb3
# Test: as above
# In short: as §1
row,Binder,SPOT peptide array binding signal intensity
1,SSSSSPPPLPTRRDH,5910

# Molecular target: ScLsb4
# Test: as above
# In short: as §1
row,Binder,SPOT peptide array binding signal intensity
1,SSSSSPPPLPTRRDH,7200

# Molecular target: ScMyo3
# Test: as above
# In short: as §1
row,Binder,SPOT peptide array binding signal intensity
1,SSSSSPPPLPTRRDH,460

# Molecular target: ScMyo5
# Test: as above
# In short: as §1
row,Binder,SPOT peptide array binding signal intensity
1,SSSSSPPPLPTRRDH,166

# Molecular target: ScNbp2
# Test: as above
# In short: as §1
row,Binder,SPOT peptide array binding signal intensity
1,SSSSSPPPLPTRRDH,≤ 0

# Molecular target: ScPex13
# Test: as above
# In short: as §1
row,Binder,SPOT peptide array binding signal intensity
1,SSSSSPPPLPTRRDH,1560

# Molecular target: ScRvs167
# Test: as above
# In short: as §1
row,Binder,SPOT peptide array binding signal intensity
1,SSSSSPPPLPTRRDH,2180

# Molecular target: ScSho1
# Test: as above
# In short: as §1
row,Binder,SPOT peptide array binding signal intensity
1,SSSSSPPPLPTRRDH,26.5

# Molecular target: ScSla1-D1-D2
# Test: as above
# In short: as §1
row,Binder,SPOT peptide array binding signal intensity
1,SSSSSPPPLPTRRDH,51

# Molecular target: ScSla1-D3
# Test: as above
# In short: as §1
row,Binder,SPOT peptide array binding signal intensity
1,SSSSSPPPLPTRRDH,10

# Molecular target: SpAbp1-D1
# Test: as above
# In short: as §1
row,Binder,SPOT peptide array binding signal intensity
1,SSSSSPPPLPTRRDH,22.5

# Molecular target: SpBbc1
# Test: as above
# In short: as §1
row,Binder,SPOT peptide array binding signal intensity
1,SSSSSPPPLPTRRDH,13

# Molecular target: SpBzz1-D1
# Test: as above
# In short: as §1
row,Binder,SPOT peptide array binding signal intensity
1,SSSSSPPPLPTRRDH,406

# Molecular target: SpBzz1-D2
# Test: as above
# In short: as §1
row,Binder,SPOT peptide array binding signal intensity
1,SSSSSPPPLPTRRDH,9.75

# Molecular target: SpCyk3
# Test: as above
# In short: as §1
row,Binder,SPOT peptide array binding signal intensity
1,SSSSSPPPLPTRRDH,2

# Molecular target: SpHof1
# Test: as above
# In short: as §1
row,Binder,SPOT peptide array binding signal intensity
1,SSSSSPPPLPTRRDH,8.75

# Molecular target: SpHof1-2
# Test: as above
# In short: as §1
row,Binder,SPOT peptide array binding signal intensity
1,SSSSSPPPLPTRRDH,54.5

# Molecular target: SpHof1-3
# Test: as above
# In short: as §1
row,Binder,SPOT peptide array binding signal intensity
1,SSSSSPPPLPTRRDH,8.75

# Molecular target: SpHse1
# Test: as above
# In short: as §1
row,Binder,SPOT peptide array binding signal intensity
1,SSSSSPPPLPTRRDH,35

# Molecular target: SpLsb1
# Test: as above
# In short: as §1
row,Binder,SPOT peptide array binding signal intensity
1,SSSSSPPPLPTRRDH,1530

# Molecular target: SpLsb4
# Test: as above
# In short: as §1
row,Binder,SPOT peptide array binding signal intensity
1,SSSSSPPPLPTRRDH,6770

# Molecular target: SpMyo1
# Test: as above
# In short: as §1
row,Binder,SPOT peptide array binding signal intensity
1,SSSSSPPPLPTRRDH,308

# Molecular target: SpNbp2
# Test: as above
# In short: as §1
row,Binder,SPOT peptide array binding signal intensity
1,SSSSSPPPLPTRRDH,6

# Molecular target: SpPex13
# Test: as above
# In short: as §1
row,Binder,SPOT peptide array binding signal intensity
1,SSSSSPPPLPTRRDH,6.5

# Molecular target: SpRvs167
# Test: as above
# In short: as §1
row,Binder,SPOT peptide array binding signal intensity
1,SSSSSPPPLPTRRDH,2880

# Molecular target: SpSla1-D1-D2
# Test: as above
# In short: as §1
row,Binder,SPOT peptide array binding signal intensity
1,SSSSSPPPLPTRRDH,11

# Molecular target: SpSla1-D3
# Test: as above
# In short: as §1
row,Binder,SPOT peptide array binding signal intensity
1,SSSSSPPPLPTRRDH,9.5
